In PubChem BioAssay AID2530 (National Center for Advancing Translational Sciences (NCATS), 2010):
Results filed as inconclusive are left out. Active and inactive are the calls of the source. Calls follow the shape of the dose curve; as a rule, active = well fitted inhibition curve with a large enough effect; inconclusive = small, poorly fitted or top-dose-only effect; inactive = flat fitted curve, though single readings scatter.

target: Luciferin 4-monooxygenase (Photuris pensylvanica) (UniProt Q27757); assay: Secondary Assay for Luciferase (Kinase-Glo TM) Inhibition Counterscreen; conditions: Kinase-Glo luciferase enzyme, luminescence; series mostly up to 58.1 µM; activity, negative = inhibition: at the top concentration;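 as to activity, negative = inhibition: 0% = DMSO only and -100% = 40 µM SIB 1757 full inhibition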
In short: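 Inhibition was fitted with the Hill equation after normalizing luminescence to DMSO (basal) and 40 uM SIB 1757 (full inhibition). Kinase-Glo luciferase ran for 8 min at room temperature in imidazole buffer pH 7.2 with KCl, MgCl2 and 10 uM ATP.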
Potency is read from the fitted curve at half-maximal effect.

| SMILES | activity, negative = inhibition | Potency |
| --- | --- | --- |
| O=C1c2ccccc2C(=O)N1c1cccnc1 | -2.37% (inactive) |  |
| Cc1ccc(NS(=O)(=O)c2cc3c(cc2Cl)CCC(=O)N3)cc1C | -0.531% (inactive) |  |
| COc1cc(Cl)c(C)cc1NC(=O)COC(=O)c1cc[n+]([O-])cc1 | -3.12% (inactive) |  |
| Cc1cc(C)n2c(Nc3ccccc3)c(-c3ccc(C)o3)nc2n1 | -1.93% (inactive) |  |
| O=C1c2ccccc2C(=O)N1c1ccc(Cl)cc1 | 0.194% (inactive) |  |
| COc1ccccc1N1C(=O)c2ccccc2C1=O | 0.884% (inactive) |  |
| Cc1ccccc1-c1nc(-c2ccccn2)no1 |  | 4.61 µM (active) |
| COc1ccc(-c2cn3ccc(C)cc3n2)cc1 |  | 8.19 µM (active) |
| O=C1c2ccccc2C(=O)N1c1ncccc1O | -2.76% (inactive) |  |
| O=C1CCc2cc(S(=O)(=O)Nc3cccc(C(F)(F)F)c3)ccc2N1 | -1.7% (inactive) |  |
| CN(C)c1cccc(S(=O)(=O)N2CCN(S(=O)(=O)c3ccc4c(c3)OCCO4)CC2)c1 | -3.54% (inactive) |  |
| Cc1ccc(-c2cc3c(nn2)-c2ccccc2C3=O)cc1 |  | 5.8 µM (active) |
| CC(=O)Nc1cccc(S(=O)(=O)Nc2ccc(C)c(C)c2)c1 | -3.96% (inactive) |  |
| Cc1nc(-c2ccc(C(=O)Nc3ccccc3F)cc2)cs1 |  | 11.6 µM (active) |
| O=CN/C=C/c1cc(O)ccc1O | -4.82% (inactive) |  |
| O=C(/C=C1\C(=O)Nc2ccccc21)/C=C1\C(=O)Nc2ccccc21 | -14.8% (inactive) |  |
| Cc1ccc(NS(=O)(=O)c2ccc(Cl)cc2)cc1C | -0.974% (inactive) |  |
| c1ccc(C2=NNC(=NC3CC3)SC2)cc1 |  | 3.26 µM (active) |
| O=C1CCc2cc(S(=O)(=O)Nc3ccccc3F)ccc2N1 | 3.13% (inactive) |  |

| SMILES | activity, negative = inhibition | Potency |
| --- | --- | --- |
| Cc1ccccc1NS(=O)(=O)c1ccc2c(c1)CCC(=O)N2 | 0.467% (inactive) |  |
| Cc1ccc(NS(=O)(=O)c2cc3c(cc2-c2ccco2)NC(=O)CO3)cc1C | 3.64% (inactive) |  |
| COc1ccc(C(=O)C[n+]2ccc(N)c(C)c2C)cc1 | -1.09% (inactive) |  |
| c1ccc(-c2nc(-c3ccccn3)no2)cc1 |  | 3.66 µM (active) |
| O=C1CCc2cc(S(=O)(=O)NCc3ccccc3)ccc2N1 | -4.55% (inactive) |  |
| O=C(NC(=O)c1ccccc1)Nc1ccccn1 |  | 5.8 µM (active) |
| O=C1c2ccccc2C(=O)N1c1ccc2ncccc2c1 | 1.15% (inactive) |  |
| COc1ccc(OC2=NS(=O)(=O)c3ccccc32)cc1 | -2.4% (inactive) |  |
| Fc1ccc(-c2nc3n(n2)Cc2ccccc2-3)cc1 |  | 7.3 µM (active) |
| O=C1c2ccccc2C(=O)N1c1cccc2cccnc12 | -0.904% (inactive) |  |
| Cc1ccc(NS(=O)(=O)c2cc3c(cc2Br)NC(=O)CO3)cc1C | -0.929% (inactive) |  |
| O=C1c2ccccc2C(=O)N1c1cc(=O)c2ccccc2[nH]1 | 1.52% (inactive) |  |
| Cn1c(-c2ccc(Br)o2)nc2ccccc21 |  | 10.3 µM (active) |
| Cc1ccc(NS(=O)(=O)c2ccc3c(c2)NC(=O)CO3)cc1C | 3.32% (inactive) |  |
| Cc1ccc(NS(=O)(=O)c2ccc3c(c2)N(C)CCO3)cc1C | 0.646% (inactive) |  |
| Cc1ccc(NS(=O)(=O)c2ccc3c(ccn3C)c2)cc1C | 1.35% (inactive) |  |
| O=C1c2ccccc2C(=O)N1c1cnc2ccccc2c1 | 0.332% (inactive) |  |
| O=C(COC(=O)CCC(=O)c1ccc(F)cc1)Nc1ccc(F)cc1F | -4.06% (inactive) |  |
| Cc1cc(N2C(=O)c3ccccc3C2=O)no1 | 4.37% (inactive) |  |
